# Assay results from PubChem BioAssay (NCATS).
# Unmarked numbers belong to inactive results. Inconclusive results are not listed. Entries that show only a call come without a potency. Activity calls are given as the source filed them. Calls come from the whole dose curve; as a rule, active = well fitted curve in the direction sought with a large enough effect; inconclusive = small, poorly fitted or top-dose-only effect, or another doubt; inactive = no such curve, though single readings can be large; an effect the other way counts as inactive or inconclusive.
# Key:
# [1] = qHTS to identify inhibitors of the type 1 interferon - major histocompatibility complex class I in skeletal muscle: primary screen against the NCATS Mechanism Interrogation Plate v5.0 (MIPE) Libary (AID 1347411); note: nearly all actives have a fitted effect of over 65% in size; note: potency is the fitted concentration of half-maximal effect
# How it was run: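 Cells were genome-edited human myoblasts carrying a HiBit tag on endogenous HLA-B. They were treated with IFN-beta (4.0 ng/ml) and titrated compounds (top 46 uM) for 24 hrs before lytic HiBiT detection.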
# [2] = molecular target: Calcium and integrin-binding protein 1 (Homo sapiens) (UniProt Q99828); experiment: Primary qHTS for Identification of Calcium Integrin Binding Protein 1 (CIB1) Competitor (AID 1508620); note: potency is the fitted concentration of half-maximal effect
# How it was run: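 Fluorescence polarization competition: GST-tagged CIB1 (1 uM final) preincubated with compound 15 min at room temperature, then FITC-labelled alphaIIb peptide (100 nM final) added. After 15 min at room temperature, polarization read at Ex 480/Em 540.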
# [3] = qHTS to identify inhibitors of the type 1 interferon - major histocompatibility complex class I in skeletal muscle: primary screen against the NCATS Pharmaceutical Collection (AID 1347407);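 note: luminescence of HiBiT knocked into endogenous HLA-B as interferon-induced MHC class I level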
# How it was run: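 Immortalized human myoblasts (C25cl48) with HiBiT knocked into endogenous HLA-B*08:01 were stimulated with 4 ng/ml IFN-beta and treated with compounds (8-point, 1:5, top 46 uM final) for 24 h at 37 C; HiBiT lytic luminescence read.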
# [4] = molecular target: Protein phosphatase 1D (Homo sapiens) (UniProt O15297); experiment: RapidFire Mass Spectrometry qHTS Assay for Modulators of WT P53-Induced Phosphatase 1 (WIP1) (AID 1347424);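 note: amount of dephosphorylated VEPPL-S-QETFS peptide product formed by WIP1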; note: potency is the fitted concentration of half-maximal effect
# How it was run: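 10 nM WIP1 preincubated with compounds 1 hr at room temperature in pH 7.5 Tris buffer with 30 mM MgCl2, 1 mM TCEP; 2 uM VEPPL-pS-QETFS phosphopeptide for 5 min, formic acid quench; dephosphorylated product quantified by RapidFire MS against labelled standard.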
# [5] = molecular target: Protein phosphatase 1D (Homo sapiens) (UniProt O15297); experiment: Rhodamine-PBP qHTS Assay for Modulators of WT P53-Induced Phosphatase 1 (WIP1) (AID 1347425)
# How it was run: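 5 nM WIP1 + 10 uM Rh-PBP, 50 mM Tris pH 7.5, 30 mM MgCl2, 1 mM TCEP, 0.1 mM EGTA, BSA; cpds pinned, 1 hr RT; + 10 uM phosphopeptide; fluorescence 1-min reads x 11 min; delta = f1 - f0.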
# [6] = Primary qHTS for inhibitors of La Crosse Virus (LACV) - induced cell death in SH-SY5Y cells (AID 1508616);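 note: top concentration of the series differs between compounds; higher means more rescue of cells from virus-induced death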
# How it was run: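 Readout was luminescence from ATPLite 1step added after a 6-day LACV infection (0.01 MOI) of SH-SY5Y cells that had received pin-transferred compound 24 hr after seeding.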
# [7] = qHTS for inhibitors of adenylyl cyclases using a fission yeast platform: a pilot screen against the NCATS LOPAC library (AID 1347410)
# How it was run: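 S. pombe CHP2027 (AC9-GNAS-PDE4D2) carrying a PKA-repressed fbp1-GFP reporter was exposed to LOPAC compounds (final up to 57 µM) for 18 h at 30C in the dark, in EMM with histidine, lysine and uracil; GFP gain-of-signal read by laser scanning cytometry.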
# [8] = molecular target: Calcium and integrin-binding protein 1 (Homo sapiens) (UniProt Q99828); experiment: Validation qHTS for Identification of Calcium Integrin Binding protein 1 (CIB1) Competitor (AID 1508618)
# How it was run: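 Displacement of FITC-alphaIIb peptide (100 nM) from CIB1-GST (1 uM) is monitored by polarization in quantitative HTS format; buffer carries 5 mM CaCl2 and 125 mM NaCl at pH 7.4, incubations are at room temperature.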
# [9] = Confirmatory qHTS for small molecule stabilizers of the endoplasmic reticulum resident proteome: Secreted ER Calcium Modulated Protein (SERCaMP) assay (AID 1508628);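 note: SH-SY5Y cells given compound 16 h then thapsigargin 100 nM for 4 h; series mostly up to about 76 µM; nearly all actives have a fitted effect of over 40% in size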
# How it was run: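 We seeded SH-SY5Y-GLuc-SERCaMP cells, added compounds (three concentrations in the primary run, eleven up to 76.6 uM in confirmation), incubated 16 h, depleted ER calcium with thapsigargin, and read luciferase 4 h later.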
# Sequence of Protein phosphatase 1D (Homo sapiens) (O15297 whole entry, looked up): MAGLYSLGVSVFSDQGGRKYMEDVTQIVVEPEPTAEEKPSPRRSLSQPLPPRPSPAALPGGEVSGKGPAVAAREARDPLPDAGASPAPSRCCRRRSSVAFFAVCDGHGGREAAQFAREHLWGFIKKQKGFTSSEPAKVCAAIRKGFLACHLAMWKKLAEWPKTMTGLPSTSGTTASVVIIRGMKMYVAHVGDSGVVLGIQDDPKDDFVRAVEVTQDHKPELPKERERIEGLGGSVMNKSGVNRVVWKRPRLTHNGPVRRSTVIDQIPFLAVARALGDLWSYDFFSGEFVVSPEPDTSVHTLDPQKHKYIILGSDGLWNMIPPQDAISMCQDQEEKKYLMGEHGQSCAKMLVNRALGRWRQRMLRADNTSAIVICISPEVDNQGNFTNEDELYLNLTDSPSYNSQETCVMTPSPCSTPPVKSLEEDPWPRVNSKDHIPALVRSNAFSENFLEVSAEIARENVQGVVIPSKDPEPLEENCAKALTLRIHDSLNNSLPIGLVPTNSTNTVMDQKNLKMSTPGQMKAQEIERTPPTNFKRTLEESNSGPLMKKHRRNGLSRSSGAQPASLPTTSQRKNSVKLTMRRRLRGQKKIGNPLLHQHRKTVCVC
# Sequence of Calcium and integrin-binding protein 1 (Homo sapiens) (Q99828 whole entry, looked up): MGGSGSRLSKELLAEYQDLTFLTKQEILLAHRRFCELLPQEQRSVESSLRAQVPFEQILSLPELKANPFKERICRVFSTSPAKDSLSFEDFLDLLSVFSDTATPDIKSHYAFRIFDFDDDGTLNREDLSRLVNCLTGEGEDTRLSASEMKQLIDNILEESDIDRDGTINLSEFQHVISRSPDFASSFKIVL
structure (smiles),measurement,setting,value
CC1=C(CO)C(=O)O[C@@H]([C@@H](C)[C@H]2CC[C@H]3[C@@H]4C[C@H]5O[C@]56[C@@H](O)C=CC(=O)[C@]6(C)[C@H]4CC[C@]23C)C1,Potency,[1],0.466 µM (active)
same,Potency,[2],inactive
O=C(O)c1ccccc1NCCc1ccccc1,outcome,[3],inactive
same,Potency,[4],inactive
same,outcome,[5],inactive
same,outcome,[6],inactive
same,Potency,[2],inactive
COc1cc2ncnc(Nc3cccc(Cl)c3F)c2cc1OC(=O)N1CCN(C)C[C@H]1C,Potency,[1],inactive
same,Potency,[2],inactive
CCCN1CCN(c2ccc(C(=O)NC3(C(=O)NCC#N)CCCCC3)cc2)CC1,Potency,[1],inactive
same,Potency,[2],inactive
COCCOc1ccc(N2CCN(CCn3ncc4c3nc(N)n3nc(-c5ccco5)nc43)CC2)cc1,Potency,[1],inactive
same,Potency,[2],inactive
CC[C@]1(O)CC2CN(CCc3c([nH]c4ccccc34)[C@@](C(=O)OC)(c3cc4c(cc3OC)N(C)[C@H]3[C@@](O)(C(=O)OC)[C@H](OC(C)=O)[C@]5(CC)C=CCN6CC[C@]43[C@@H]65)C2)C1 (stereo not given in full),outcome,[7],inactive
same,outcome,[8],inactive
same,Potency,[2],inactive
CN(C)C/C=C/C(=O)Nc1cccc(C(=O)Nc2cccc(Nc3ncc(Cl)c(-c4c[nH]c5ccccc45)n3)c2)c1,Potency,[1],0.658 µM (active)
same,Potency,[2],inactive
Cc1ccc(N)cc1O,outcome,[3],inactive
same,Potency,[4],44.7 µM (active)
same,outcome,[6],inactive
same,outcome,[9],inactive
CN1CCN(C2CCC(n3cc(-c4ccc(Oc5ccccc5)cc4)c4c(N)ncnc43)CC2)CC1 (stereo not given),Potency,[1],11.7 µM (active)
CCOc1cc(C(=O)N2CCC(N3CCN(C)CC3)CC2)ccc1Nc1ncc2c(n1)N(C1CCCC1)c1ccccc1C(=O)N2C,Potency,[1],23.4 µM (active)
Nc1ccccc1N,outcome,[3],inactive
same,Potency,[4],inactive
same,outcome,[5],inactive
same,Potency,[2],100 µM (active)
CCO[C@@H]1OC(=O)C[C@@H]1NC(=O)[C@@H]1CCCN1C(=O)[C@@H](NC(=O)c1ccc(N)c(Cl)c1)C(C)(C)C,Potency,[1],inactive
same,Potency,[2],inactive
CNCc1ccc(-c2cc(-c3nc(-c4ccc(S(=O)(=O)C(C)C)cc4)cnc3N)on2)cc1,Potency,[1],inactive
same,Potency,[2],inactive
c1cc(Nc2cc(C3CC3)[nH]n2)nc(Nc2ccc3nc[nH]c3c2)n1,Potency,[1],1.31 µM (active)
same,Potency,[2],inactive
CO[C@H]1C[C@@H]2CC[C@@H](C)[C@@](O)(O2)C(=O)C(=O)N2CCCC[C@H]2C(=O)O[C@H]([C@H](C)C[C@@H]2CC[C@@H](OP(C)(C)=O)[C@H](OC)C2)CC(=O)[C@H](C)/C=C(\C)[C@@H](O)[C@@H](OC)C(=O)[C@H](C)C[C@H](C)/C=C/C=C/C=C/1C,Potency,[1],18.6 µM (active)
same,Potency,[2],inactive
COCCN1CCN(Cc2ccc(-c3n[nH]c4c3C(=O)c3c(NC(=O)NN5CCOCC5)cccc3-4)cc2)CC1,Potency,[1],0.208 µM (active)
same,Potency,[2],inactive
COC(=O)N(C)c1c(N)nc(-c2nn(Cc3ccccc3F)c3ncccc23)nc1N,Potency,[1],inactive
same,Potency,[2],inactive
C[C@H](Nc1ncnc2nc[nH]c12)c1cc2ccc(F)cc2nc1-c1ccccn1,Potency,[1],inactive
same,Potency,[2],inactive
Cc1cc(Nc2cc(N3CCN(C)CC3)nc(/C=C/c3ccccc3)n2)n[nH]1,Potency,[1],5.23 µM (active)
same,Potency,[2],inactive
CC(O)c1cc(C(=O)N[C@@H](C)Cn2ccc(-c3ccc(C#N)c(Cl)c3)n2)n[nH]1 (stereo not given in full),Potency,[1],inactive
